Measurements: PubChem BioAssay (EPA / NIEHS)
Records with an inconclusive call do not appear. Activity calls are given as the source filed them. The calls were made as follows, unless noted: active = hit-call score of the fitted dose curve at least 0.9, where 1 is the maximum; inconclusive = response in the unintended direction; inactive = score below 0.9.

Legend:
[1] = TOX21_p53_BLA_p2_viability: Viability Assessment in the Tox21 HCT-116 p53 Agonism Beta-lactamase Assay, Phase 2 (AID 2283591);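 also: actives lower the ATP signal meaning cytotoxicity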
Outline: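 Cytotoxicity readout: CellTiter-Glo ATP luminescence, 30 min at room temperature, after the beta-lactamase read. Cells were HCT116 exposed 16 h at 37C to compounds pin-transferred at 217-fold dilution from DMSO stocks.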

[2] = target: Cellular tumor antigen p53 (Homo sapiens) (UniProt P04637); experiment: TOX21_p53_BLA_p2_ratio: Tox21 HCT-116 p53 Agonism Beta-lactamase Assay, Ratio, Phase 2 (AID 2283592)
Sequence of Cellular tumor antigen p53 (Homo sapiens) (P04637 whole entry, looked up): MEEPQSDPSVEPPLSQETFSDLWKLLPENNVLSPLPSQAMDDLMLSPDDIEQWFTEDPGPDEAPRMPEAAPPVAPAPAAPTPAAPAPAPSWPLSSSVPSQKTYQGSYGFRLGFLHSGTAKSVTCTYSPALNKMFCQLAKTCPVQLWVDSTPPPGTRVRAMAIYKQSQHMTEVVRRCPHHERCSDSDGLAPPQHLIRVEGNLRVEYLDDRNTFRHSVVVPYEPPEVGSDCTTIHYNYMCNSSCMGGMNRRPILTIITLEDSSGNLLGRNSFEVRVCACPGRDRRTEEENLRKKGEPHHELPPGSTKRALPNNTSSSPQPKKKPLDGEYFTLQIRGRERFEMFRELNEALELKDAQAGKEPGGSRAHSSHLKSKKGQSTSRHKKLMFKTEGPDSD
Outline: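 An inducible beta-lactamase reporter in HCT116 cells signals p53 pathway activation. After 16 h chemical exposure at 37C, cells load CCF4-AM substrate for 2 h at room temperature; activity is the cleaved/uncleaved emission ratio relative to DMSO.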

[3] = TOX21_p53_BLA_p3_viability: Viability Assessment in the Tox21 HCT-116 p53 Agonism Beta-lactamase Assay, Phase 3 (AID 2283593);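 also: cells exposed to compound for 16 h before reading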
Outline: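 Cellular ATP was quantified by CellTiter-Glo luminescence, read after 30 min at room temperature. Beforehand, HCT116 cells (4000/well) received compound 5 h post-seeding, 217-fold diluted from DMSO, then incubated 16 h at 37C.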

[4] = TOX21_p53_BLA_p4_viability: Viability Assessment in the Tox21 HCT-116 p53 Agonism Beta-lactamase Assay, Phase 4 (AID 2283597);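 also: hits lower the luminescence signal meaning cytotoxicity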
Outline: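 Compound exposure of HCT116 cells lasts 16 h at 37C, 5% CO2, with DMSO stocks diluted 217-fold. Cellular ATP is then quantified by CellTiter-Glo luminescence after 30 min at room temperature.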

[5] = target: Cellular tumor antigen p53 (Homo sapiens) (UniProt P04637); experiment: TOX21_p53_BLA_p5_ratio: Tox21 HCT-116 p53 Agonism Beta-lactamase Assay, Ratio, Phase 5 (AID 2283599)
Outline: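 Beta-lactamase reporter ratio (blue 460 nm over green 530 nm, 405 nm excitation) after 2 h CCF4-AM loading, in HCT-116 cells exposed 16 h at 37 C to compounds pinned at 217-fold dilution. Increases relative to DMSO baseline scored.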

[6] = target: Cellular tumor antigen p53 (Homo sapiens) (UniProt P04637); experiment: TOX21_p53_BLA_p4_ratio: Tox21 HCT-116 p53 Agonism Beta-lactamase Assay, Ratio, Phase 4 (AID 2283601)
Outline: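 Signal is the blue/green (460nm/530nm) ratio of cleaved versus uncleaved CCF4-AM substrate, read after 2 h substrate loading. Cells were HCT116 carrying the p53-responsive beta-lactamase reporter, dosed 16 h at 37C, 5% CO2; CellTiter-Glo measured in parallel.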

[7] = TOX21_p53_BLA_p5_viability: Viability Assessment in the Tox21 HCT-116 p53 Agonism Beta-lactamase Assay, Phase 5 (AID 2283600)
Outline: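 Counter-readout for cytotoxicity: ATP-dependent luminescence from CellTiter-Glo, read in the beta-lactamase wells after 30 min at RT, following a 16 h compound exposure at 37C.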

[8] = TOX21_PR_BLA_Followup_Agonist_viability: Viability Assessment in the Tox21 HEK293 Progesterone Receptor (PR) Agonism Beta-lactamase Follow-Up Assay (AID 2283935);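 also: signal loss means lower viability so actives are cytotoxic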
Outline: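 PR-UAS-bla HEK293T cells in 2% charcoal-stripped FBS medium, plated 6 hr before compound addition, exposed 16 hr at 37C. Viability read by CellTiter-Glo ATP luminescence after 30 min at room temperature, in the same wells as the beta-lactamase readout.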

[9] = TOX21_PR_BLA_Followup_Antagonist_viability: Viability Assessment in the Tox21 HEK293 Progesterone Receptor (PR) Antagonism Beta-lactamase Follow-Up Assay (AID 2283936);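 also: hits lower the luminescence signal meaning cytotoxicity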
Outline: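 PR-UAS-bla HEK293T cells (3,000/well, 2% charcoal-stripped FBS) given compound plus R5020 agonist, 16 h at 37C. CellTiter-Glo added after bla read, 30 min at room temperature; luminescence loss indicates cytotoxicity.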

[10] = TOX21_PR_LUC_Followup_Agonist_viability: Viability Assessment in the Tox21 HEK293 Progesterone Receptor (PR) Agonism Luciferase Follow-Up Assay (AID 2283941);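 also: loss of signal means cytotoxicity so actives lower viability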
Outline: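 HEK293-PR-A-luc cells, kept in 10% charcoal-stripped FBS medium, were treated with compounds for 16 h at 37C. Viability read as cellular ATP by luciferase-coupled luminescence; loss of signal indicates cytotoxicity.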

[11] = ACEA_ER_AUC_viability: ACEA Biosciences xCELLigence Real-Time Cell Analysis on Estrogen Receptor Agonism for Viability (AID 2283782);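 also: continuous compound exposure with impedance area under curve over 80 h; hit means loss of impedance signal meaning reduced cell growth or viability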
Outline: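 T-47D; phenol red-free RPMI1640 + 10% CS-FBS; 8 conc., 1:4 serial, max 100 uM final, ≤0.5% DMSO; n = 2; continuous exposure; impedance monitored to 80 h post-dose; AUC vs DMSO.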

[12] = CCTE_Harrill_HTTr_Viability_MCF7: CCTE's 6-hour Cell Viability Assessment for the High-Throughput Transcriptomics (HTTr) Platform, in MCF-7 cells cultured in DMEM + 10% fetal bovine serum, Harrill Lab (AID 2284010; active = hit-call score of the fitted dose curve at least 0.9, where 1 is the maximum; inactive = score below 0.9)
Outline: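 MCF-7 cells in DMEM + 10% FBS, 384-well, exposed 6 h to an eight-point dilution series. Membrane integrity scored by high-content imaging of propidium iodide exclusion; bidirectional fit versus DMSO.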

[13] = CCTE_Harrill_HTTr_Apoptosis_MCF7: CCTE's 6-hour Apoptosis Assessment for the High-Throughput Transcriptomics (HTTr) Platform, in MCF-7 cells cultured in DMEM + 10% fetal bovine serum, Harrill Lab (AID 2284011; active = hit-call score of the fitted dose curve at least 0.9, where 1 is the maximum; inactive = score below 0.9)
Outline: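 Cells are dosed with test chemicals at eight concentrations and imaged 6 hours later for caspase-3/7 activity using a green fluorogenic detection reagent. Activity is fitted in both directions against DMSO controls.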

[14] = CCTE_Harrill_HTTr_CellCount_MCF7: CCTE's Cell Proliferation Assessment for the High-Throughput Transcriptomics (HTTr) Platform, Harrill Lab (AID 2284012);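 also: cells exposed to compound for six hours; intended direction is loss of nuclei count meaning fewer cells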
Outline: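 MCF7 cells exposed 6 hours to an eight-point dilution series; Hoechst-stained nuclei counted by high-content imaging. Bidirectional curve fitting against DMSO baseline.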

Measured: AC50

CN1CCC(OC(=O)C(Oc2ccc(Cl)cc2)Oc2ccc(Cl)cc2)CC1
inactive: [1] | [2] | [3] | [4] | [5] | [6]

C[C@]12CCC(=O)C=C1[C@@H]1C[C@@H]1[C@H]1[C@@H]3[C@@H]4C[C@@H]4[C@@]4(CCC(=O)O4)[C@@]3(C)CC[C@@H]12
active: [2] 43.4 µM
not listed: [6] | [11] | [12] | [13] | [14]
inactive: all other assays above

C=C(C)C(=O)OCCCCCCCCCCCCC
inactive: [1] | [2] | [3] | [4] | [7] | [6]

O=Cc1ccc([N+](=O)[O-])cc1
inactive: [1] | [2] | [3] | [4] | [5] | [6]

OC[C@H](Cc1cccc(O)c1)[C@H](CO)Cc1cccc(O)c1
inactive: [1] | [2] | [3] | [4] | [7]

C=CCN1C[C@H](C(=O)N(CCCN(C)C)C(=O)NCC)C[C@@H]2c3cccc4[nH]cc(c34)C[C@H]21
inactive: [1] | [2] | [3] | [4] | [5] | [7] | [6]

CC(C)CCCCCCN
inactive: [1] | [2] | [3] | [4] | [7]

Cc1nccn1CC1CCc2c(c3ccccc3n2C)C1=O (centres undefined)
inactive: [1] | [2] | [3] | [4] | [7] | [6]

CCC(=O)c1ccc2c(c1)N(CCCN1CCN(CCO)CC1)c1ccccc1S2
inactive: [1] | [2] | [3] | [7] | [6]
active: [4] 33.3 µM

CCOC(=O)[C@H](CCc1ccccc1)N[C@@H](C)C(=O)N(CC(=O)O)C1Cc2ccccc2C1
active: [4] 7.13 µM
inactive: [1] | [2] | [3] | [7] | [6]

CCCCCCCCCOC(=O)c1ccccc1C(=O)OCCCCCCCCC
inactive: [1] | [2] | [3] | [4] | [5] | [6]

CC[C@H]1OC(=O)[C@H](C)[C@@H](O[C@H]2C[C@@](C)(OC)[C@@H](O)[C@H](C)O2)[C@H](C)[C@@H](O[C@@H]2O[C@H](C)C[C@H](N(C)C)[C@H]2O)[C@](C)(O)C[C@@H](C)CN(C)[C@H](C)[C@@H](O)[C@]1(C)O
inactive: [1] | [2] | [3] | [4] | [7] | [6]

CCN1CCN(c2cc(-c3ccc(F)cc3)c3c(n2)CCCCCC3)CC1
inactive: [1] | [2] | [3] | [4] | [7] | [6]

CC(C)c1cc2c(cc1S(=O)(=O)O)[C@@]1(C)CCC[C@@](C)(C(=O)O)[C@@H]1CC2
inactive: [1] | [2] | [3] | [4] | [5] | [6]

CC(C)=CCC/C(C)=C/CC/C(C)=C/CC/C=C(\C)CC/C=C(\C)CCC=C(C)C
inactive: [1] | [2] | [3] | [4] | [7] | [6]

O=c1cc[nH]c(=O)[nH]1
inactive: [1] | [2] | [3] | [4] | [7] | [6]

Nc1ccc2cc(S(=O)(=O)O)cc(O)c2c1
inactive: [1] | [2] | [3] | [5] | [6]

CCN1CCN(c2cc3c(cc2F)c(=O)c(C(=O)O)cn3C2CC2)CC1
inactive: [1] | [2] | [3] | [5] | [7]

C=CC1=C(C(=O)O)N2C(=O)[C@@H](NC(=O)C(=NOCC(=O)O)c3csc(N)n3)[C@H]2SC1
inactive: [1] | [2] | [3] | [5] | [6]

C[N+](C)(C)CCOC(N)=O
inactive: [1] | [2] | [3] | [5] | [7] | [6]

c1cnccn1
inactive: [1] | [2] | [3] | [5] | [7]

O=C(O)CCCc1c[nH]c2ccccc12
not listed: [5] | [8] | [9] | [10] | [14]
inactive: all other assays above

COc1ccccc1OCC(O)COC(N)=O (centres undefined)
inactive: [1] | [2] | [3] | [5] | [7] | [12] | [13]

CC(C)CCC[C@@H](C)[C@H]1CC[C@H]2[C@@H]3CC=C4C[C@@H](O)CC[C@]4(C)[C@H]3CC[C@]12C
inactive: [1] | [2] | [3] | [5] | [6]

Cc1[nH]cnc1CN1CCc2c(c3ccccc3n2C)C1=O
inactive: [1] | [2] | [3] | [5] | [7] | [6]

C=C(C)C1CCC(C)(O)CC1 (centres undefined)
not listed: [4] | [8] | [9] | [10] | [11]
inactive: all other assays above

CO/N=C(\C(=O)N[C@@H]1C(=O)N2C(C(=O)OCOC(=O)C(C)(C)C)=C(/C=C\c3scnc3C)CS[C@H]12)c1csc(N)n1
inactive: [1] | [2] | [3] | [5] | [6]

C[Si](C)(C)C
inactive: [1] | [2] | [3] | [5] | [6]

CC12CCC(C(=O)C1=O)C2(C)C (centres undefined)
inactive: [1] | [2] | [3] | [5] | [7]

C/C(=N\O)c1ccc(OCC(=O)N2CCCCC2)cc1
inactive: [1] | [2] | [3] | [7]
